Data from PubChem BioAssay (NCI).
Where “and” joins values, the source holds several entries; their conditions need not be identical. Equal entries are not always repeated. Compounds without any hit were thinned out: in the full panel of roughly 83,000, 20% have a hit.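 Cell lines were cultured in 96-well plates, exposed to a single compound concentration, and assessed for percent growth 48 hours later.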 Calls of active or inactive are those of the source.

test system: MOLT-4 leukemia; experiment: NCI-60 one-dose screen, 48 h (100 = growth as untreated, 0 = no growth, -100 = all killed); details: 10 µM
Description: Growth inhibition of the MOLT-4 human tumor cell line is measured as a screen for anti-cancer activity. Cells are grown in 96 well plates and exposed to the test compound for 48 hours. Compounds are tested at a single concentration, which is 10^-5 M for most compounds. The reported endpoint is percent growth (GI% or GIPRCNT), where numbers from 0 - 100% represent growth inhibition, and numbers from -100% - 0 represent cell death. For example, a value of 40 represents 60% growth inhibition. A value of 0 means no net growth occurred over the course of the experiment. A value of -40 indicates 40% of cells at the beginning of the experiment died by the end of the experiment. A value of -100 means all cells are dead at the end of the experiment.
NCI-60 Human Tumor Cell Lines Screen was performed using the standard one-dose NCI protocol, which is described in more detail at https://dtp.cancer.gov/discovery_development/nci-60/default.htm.
Compounds with GIPRCNT values below 10 were considered active. Activity score was based on GIPRCNT using the following formula: […]
Score is 0 for GIPRCNT values of 100 or above, 50 for GIPRCNT values of 0, and 100 for GIPRCNT values of -100.

Row | Compound | growth
1 | O=c1ccn2c(n1)OC1CC2OC1COC(c1ccccc1)(c1ccccc1)c1ccccc1 (stereo not given) | 104% (inactive)

same assay, conditions: 10 µM unless noted

Row | Compound | growth
2 | CCOCCC(=O)O | 116% (inactive)
3 | CCCCC/C(C)=N\NC(N)=S | 57.2% (inactive)
4 | O=c1[nH]nnc2cc(Cl)ccc12 | 104% (inactive) and 95.9% (inactive)
5 | NCCSSC/C=C\CSSCCN | 98% (inactive)
6 | N=c1sc2ccccc2n1CC(=O)O | 117% (inactive)
7 | CC(=O)Oc1cc(C(C)C)c(OCCN(C)C)cc1C | 117% (inactive) and 105% (inactive)
8 | O=C(O)/C=C/C=C/c1ccccc1 | 106% (inactive) and 109% (inactive)
9 | O=C(c1ccncc1)c1c(Cc2ccccc2)ccc2ccccc12 | 94.6% (inactive)
10 | N#CC(=S)Nc1ccc(Cl)c(Cl)c1 | 15.8% (inactive)
11 | CC(NC(=O)CCl)c1ccccc1 (stereo not given) | 101% (inactive)
12 | c1ccc2c[n+](Cc3ccc4ccccc4n3)ccc2c1 | 92.4% (inactive)
13 | CCOC(=O)C(N)Cc1cc(I)c(O)c(I)c1 (stereo not given) | 102% (inactive) and 112% (inactive)
14 | COC1C(OC(N)=O)C(O)C(Oc2ccc3c(O)c(NC(=O)c4ccc(O)c(CC=C(C)C)c4)c(=O)oc3c2C)OC1(C)C (stereo not given) | 75.4% (inactive) and 93.5% (inactive)
15 | CCOC(=O)c1ccc(N2C(=O)C(Cl)(c3ccccc3)C2c2ccco2)cc1 (stereo not given) | 59.9% (inactive)
16 | OCCSc1ccc(Cl)cc1 | 118% (inactive) and 91.7% (inactive)
17 | Cc1c(O)nc(N)[nH]c1=O | 102% (inactive)
18 | Nc1ccc(Cl)c(S(=O)(=O)O)c1 | 109% (inactive)
19 | Cc1c(Cl)cc(Cl)c(N)c1Cl | 110% (inactive)
20 | COc1ccc2nccc(Cl)c2c1 | 106% (inactive)

Row | Compound | growth
21 | Cc1cc(-c2ccc(N=Nc3c(C)nn(-c4ccc(S(=O)(=O)O)cc4)c3O)c(C)c2)ccc1N=Nc1ccc(O)c(C(=O)O)c1 | 102% (inactive)
22 | CCOC(=O)c1ccc(C(=N)N)cc1 | 109% (inactive)
23 | O=C1c2cccnc2-c2ncccc21 | 117% [100 µM] (inactive)
24 | Nc1ccc2ccc(NS(=O)(=O)N3CCCCC3)cc2c1 | 18% (inactive)
25 | CC1CC(O)CC(C)(C)C1.CC1CC(O)CC(C)(C)C1.CC1CC(O)CC(C)(C)C1.CC1CC(O)CC(C)(C)C1.[Ti] (stereo not given) | 98.8% (inactive)
26 | O=COCCCc1ccccc1 | 113% (inactive)
27 | CC(=O)c1cccc(OC(=O)c2ccccc2)c1 | 84.7% (inactive)
28 | CC(C)(C)OC(=O)CC1(O)CCCCC1 | 108% (inactive)
29 | O=C(O)c1ccc2c3ccc(C(=O)O)c4c(C(=O)O)ccc(c5ccc(C(=O)O)c1c25)c43 | 106% (inactive)
30 | O=C(Nc1ccccc1)OCC(CN1CCCCC1)OC(=O)Nc1ccccc1 (stereo not given) | 64.8% (inactive) and 87.9% (inactive)
31 | O=C1C(=O)c2ccccc2C(O)=C1CC=C(Cl)Cl | 20.5% (inactive) and 23.4% (inactive)
32 | COC(=O)c1ccccc1Cl | 105% (inactive)
33 | O=C(O)Cc1cc(=O)[nH]n(-c2ccccc2)c1=O | 88.3% (inactive)
34 | COc1ccc2oc3cc(NCCN(C)C)ccc3c(=O)c2c1 | 80.3% (inactive) and 50.9% (inactive)
35 | O=C(NC(=O)c1ccc(F)c(Cl)c1)NC1CC1 | 94.2% (inactive) and 75.6% (inactive)
36 | N=C(N=C(N)N)N1CCOCC1 | 105% (inactive) and 102% (inactive)
37 | O=C(O)c1cccc(Br)c1 | 85.9% (inactive) and 96.2% (inactive)
38 | CCN(CC)C(=S)SCCO | 96.6% (inactive)
39 | COC(=O)CCOc1ccccc1 | 98.6% (inactive)

same assay, conditions: 100 µM

Row | Compound | growth
40 | O=c1ccn2c(n1)OC1CC2OC1COC(c1ccccc1)(c1ccccc1)c1ccccc1 (stereo not given) | 74.4% (inactive)
